ChEMBL document CHEMBL3988442, “University of Dundee, Small-Polar-MMV Screening Library” (2021)
Out of some 48,000 compounds screened, about 13,000 (27%) showed an effect of 50% or more. Some of the results follow.

Each compound was assayed on Wolbachia pipientis (assay: Anti-Wolbachia Cell-Based Screen). Conditions: 5 µM.
Type: functional
Design: scale not given: in the data most compounds retested in dose-response had high values

| Compound | Percent Effect [%] |
| --- | --- |
| Cc1cc(-c2nn(C)c(Cl)c2CN2CCN(C)C(C(=O)O)C2)no1 (configuration not stated) | -9.468 |
| Cc1ncsc1CNc1cccc(OCCN2CCCC2)c1 | 8.667 |
| Cc1cn2c(n1)CCC(NC(=O)CCC(F)(F)F)C2 (configuration not stated) | 10.47 |
| Cc1nn(C)cc1CN1CCC(C2Nc3ccccc3S(=O)(=O)N2)CC1 (configuration not stated) | -11.33 |
| CC(C)(N)C(=O)N1CCCC1c1cncc(Oc2ccc(F)cc2)n1 (configuration not stated) | 9.255 |
| Cc1ncsc1CN1C[C@H]2CC[C@@H]1CN(Cc1ccccc1)C2 | 1.915 |
| Cc1nnc(CN(C)C2CCN(CCc3cccs3)C2)n1C (configuration not stated) | 4.049 |
| CN1C(=O)CC(c2ccccc2)C12CCN(c1ncc(F)cn1)CC2 (configuration not stated) | 11.07 |
| CN1CCC2(CCN(CC3CCOCC3)CC2)C1=O.O=C(O)C(F)(F)F | -1.769 |
| CC(C)NC(=O)c1cc(-c2ccc(S(C)(=O)=O)cc2)c2cnn(C)c2n1 | 110.4 |
| Cc1cccnc1N1CCN(Cc2cc(O)c3cccc(F)c3n2)CC1 | -4.875 |
| CC(=O)N1CCC(NCc2cccnc2N(C)Cc2ccccc2)CC1 | -20.17 |
| COc1ccc(SC(C)C(=O)N2CCC(C(N)=O)CC2)cc1 (configuration not stated) | -1.042 |
| CCn1c(C)cc(C(=O)NCc2ccc(CS(C)(=O)=O)cc2)c1C | 4.177 |
| COC(=O)N1CCN(C(=O)c2ccc(C)c(N3CCNC3=O)c2)CC1 | -15.45 |
| COc1cccc(F)c1-c1nc2c([nH]1)c(C1CC1)nn2C | 3.42 |
| Cn1c2c(ccc1=O)CCN(Cc1ccoc1)CC2.O=C(O)C(F)(F)F | 97.4 |
| CSCc1nc(CCNC(=O)c2cnn(C(C)C)c2)cs1 | -0.3441 |
| Cc1cc(C2CCCN(CCCS(=O)(=O)c3ccccc3)C2)n[nH]1 (configuration not stated) | -3.796 |
| O[C@H]1[C@H](NCCc2ccccn2)c2ccccc2C12CCNCC2 | 4.411 |
| CSc1ccc(OC(C)C(=O)Nc2c(C)n[nH]c2C)cc1 (configuration not stated) | -3.157 |
| Cc1sc(NC(=O)CN2CCCC(c3ncc[nH]3)C2)c(C)c1C (configuration not stated) | 13.59 |
| COc1cccc(C2CN(CCc3ccncc3)CCO2)c1 (configuration not stated) | 114.5 |
| CCOc1cccc(COC(=O)c2cc(C)on2)n1 | 106.6 |
| Cc1ccc(N2CC[C@H]3OCC[C@@]3(C(=O)N3CCCC3)C2)nn1 | 99.3 |
| Cn1c(CCCNC(=O)Nc2cn[nH]c2)nc2ccccc21 | -21.13 |

| Compound | Percent Effect [%] |
| --- | --- |
| Cc1cc(CNC(=O)c2cnoc2C)c(C)o1 | 146.4 |
| N#CCCn1cnc2c(F)cc(Br)cc2c1=O | 102.6 |
| CN1Cc2c(C(=O)N3CCOCC3)ncn2-c2ccccc2S1(=O)=O | -2.827 |
| Cn1cnc(S(=O)(=O)NCCCN2CCCC2=O)c1Cl | 106 |
| Cn1cc(CN2CCC3(CCCN(C(=O)c4cnccn4)C3)C2)cn1 (configuration not stated) | 7.413 |
| Cc1nc(C)n(CC2CN(CCc3ccccc3Cl)CCO2)n1 (configuration not stated) | -35.87 |
| COCCN1CCOCC2(CCCN(Cc3cccc(F)c3)C2)C1.O=C(O)C(F)(F)F.O=C(O)C(F)(F)F (configuration not stated) | 114.4 |
| C[C@@H]1CN(Cc2ccccn2)C[C@]12CCN(Cc1cccnc1)C2=O.O=C(O)C(F)(F)F.O=C(O)C(F)(F)F.O=C(O)C(F)(F)F | 86.67 |
| O=c1cc(-c2ccccc2)nc2n1CCCCC2 | 110.3 |
| O=C(NCc1cccc(N2CCCCC2=O)c1)[C@@H](O)c1ccccc1 | -1.556 |
| Cl.c1cnc2c(c1)cc([C@H]1CCCO1)n2CCN1CCCC1 | 88.22 |
| Cn1cc(-c2csc(CN3CCOCC3)n2)cn1 | -11.66 |
| CN(Cc1ccc(F)cc1)CC1(O)CCN(C(=O)c2ccsc2)C1 (configuration not stated) | 101.4 |
| CC1(C)CN(C(=O)CCc2nc(-c3ccncc3)no2)CCO1 | 17.48 |
| CC(=O)NCC(=O)N1CC[C@H](OCC2CC2)[C@@H]1Cc1cccnc1.O=C(O)C(F)(F)F | -17.55 |
| CCC(C)N1CCc2nc(N3CCCC3)nc(NC(C)C)c2C1 (configuration not stated) | 120.2 |
| Cc1ccccc1C(N)c1ccncc1.Cl (configuration not stated) | 102.8 |
| Cc1nccn1C1CCCN(C(=O)c2ccc(N3CCCC3)nn2)C1 (configuration not stated) | -4.751 |
| CC(C)CC(NC(=O)CSCC(N)=O)c1cccs1 (configuration not stated) | 3.191 |
| Cn1ccc(CN2CCCC23CCN(Cc2ccccc2F)CC3)n1.O=C(O)C(F)(F)F.O=C(O)C(F)(F)F | 125.7 |
| CC(=O)N1CCN(C(=O)CNc2ccc3sccc3c2)CC1 | -10.18 |
| Cc1cc(C(C)(O)CNC(=O)CCOCC(C)C)c(C)o1 (configuration not stated) | 51.29 |
| O=C(O)C(F)(F)F.O=C(O)C(F)(F)F.O=c1ccc2c(n1Cc1ccncc1)CCN(Cc1ccoc1)CC2 | 96.18 |
| CC(C)N(C)Cc1nnc2n1CCN(Cc1ccncc1)CC2.O=C(O)C(F)(F)F.O=C(O)C(F)(F)F.O=C(O)C(F)(F)F | -8.532 |
| COc1ccc(CN2C[C@@H]3COC[C@@H](N4CCN(C)CC4)[C@@H]3C2)cc1.O=C(O)C(F)(F)F.O=C(O)C(F)(F)F.O=C(O)C(F)(F)F | 13.92 |
| O=C(CN1CSCC1=O)NCC1CCN(c2ccccc2)C1 (configuration not stated) | -5.821 |

| Compound | Percent Effect [%] |
| --- | --- |
| Cc1[nH]c(=O)[nH]c(=O)c1CN1CCCC(CCc2ccc(F)cc2F)C1 (configuration not stated) | 2.06 |
| N#Cc1cccnc1NCCNC(=O)N1CCCC(C(F)(F)F)C1 (configuration not stated) | -23.68 |
| Cl.Fc1ccc(Cc2cnc(C3CCCN3)cn2)cc1 (configuration not stated) | 101.6 |
| Cc1sc(-c2ccco2)nc1C(=O)N(CC1CCOC1)C1CC1 (configuration not stated) | 13.16 |
| COCCN1CCC2(CCCN(Cc3ccoc3)C2)C1=O.O=C(O)C(F)(F)F (configuration not stated) | 89.97 |
| O=S(=O)(c1cccc(F)c1)N1CCCCC1c1ccn[nH]1 (configuration not stated) | 127.9 |
| CCNc1ccc(-c2ccnc3c2ccn3C)nn1 | -1.559 |
| CC(CNC(=O)c1ccc(F)cc1Cl)N1CCCC1 (configuration not stated) | 2.022 |
| O=c1oc(-c2cccs2)nn1CC(O)c1ccc(F)cc1 (configuration not stated) | -3.645 |
| Cc1cc(C)n(CCNC(=O)c2ncc[nH]2)c(=O)n1 | -0.5408 |
| Cc1csc(CNC(=O)Nc2cc(C(F)(F)F)c[nH]c2=O)n1 | -4.751 |
| CN(CCc1cnn(C)c1)C(=O)C(c1ccccc1F)N(C)C (configuration not stated) | -8.573 |
| Cc1nn2c(NCC(N)=O)cc(-c3ccccc3)nc2c1C | 1.327 |
| NCCc1nc(N(Cc2cncs2)C2CC2)c2ccccc2n1 | -5.048 |
| CC(C)Oc1ccc(CNC(=O)C2CCS(=O)(=O)C2)cn1 (configuration not stated) | 23.43 |
| COC(=O)c1ccc(CNC(C)(C)c2ccccc2OC)o1 | 5.551 |
| CCCn1nc(C)c(CNC(=O)C2COc3c(cccc3OC)C2)c1C (configuration not stated) | -7.419 |
| CNC(=O)NC(=O)COc1c(C(C)=O)ccc(Cl)c1Cl | 18.02 |
| Cn1cnc(S(=O)(=O)N2CCCn3cnc(CN4CCCC4)c3C2)c1 | 1.863 |
| CN(C)c1cc2c(nn1)CCN(C(=O)c1cc3c(s1)CCCC3)C2 | 1.352 |
| O=C1CCCN1CCc1noc(-c2ccsc2)n1 | 1.002 |
| CCCC(=O)N1CCC(c2nn(C)c(=O)n2-c2ccccc2)CC1 | 0.6972 |
| COCc1noc(C2(c3ccc(Cl)cc3)CCOCC2)n1 | 0.3658 |
| Cc1n[nH]c(C)c1NC(=O)CN1CCCC1c1noc(C2CC2)n1 (configuration not stated) | 90.47 |
| O=S(=O)(CCCN1CCOC(Cn2cccn2)C1)c1ccccc1 (configuration not stated) | 7.752 |
